The source of these data is PubChem BioAssay AID1851 (National Center for Advancing Translational Sciences (NCATS), 2009).

Where “and” joins values, the source holds several entries; their conditions need not be identical. Identical values can stand only once. About 5,800 (36%) of roughly 16,000 compounds were called active. Another 23% or so got no clear call; they are omitted. Calls come from the whole dose curve; as a rule, active = well fitted curve in the direction sought with a large enough effect; inconclusive = small, poorly fitted or top-dose-only effect, or effect the other way; inactive = no such curve, though single readings can be large or run the other way. Some of the results follow.
% is set by controls: 0 for no effect and ±100 for the full control effect.

Cytochrome P450 2C19 (Homo sapiens), sequence (P33261 whole entry, looked up): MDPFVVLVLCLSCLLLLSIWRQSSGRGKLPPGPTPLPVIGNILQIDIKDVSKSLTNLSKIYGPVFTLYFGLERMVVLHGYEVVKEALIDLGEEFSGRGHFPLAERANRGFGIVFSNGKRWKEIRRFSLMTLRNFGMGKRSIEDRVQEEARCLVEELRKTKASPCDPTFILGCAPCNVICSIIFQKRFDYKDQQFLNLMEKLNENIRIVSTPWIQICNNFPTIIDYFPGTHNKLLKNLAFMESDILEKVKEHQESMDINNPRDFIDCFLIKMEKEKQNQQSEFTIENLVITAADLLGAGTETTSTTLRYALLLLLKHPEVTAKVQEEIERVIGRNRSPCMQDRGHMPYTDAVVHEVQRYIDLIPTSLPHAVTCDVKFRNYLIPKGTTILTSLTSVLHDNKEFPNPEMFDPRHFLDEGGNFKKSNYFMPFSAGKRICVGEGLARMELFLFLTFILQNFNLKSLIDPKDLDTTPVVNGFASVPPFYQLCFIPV

This assay has as its target Cytochrome P450 2C19 (Homo sapiens) (UniProt P33261). Description: Cytochrome panel assay with activity outcomes. Conditions: recombinant CYP, pro-luciferin dealkylation, luminescence, p450-cyp2c19; series mostly up to 57.1 µM; activity, negative = inhibition: at the top concentration.
On to `OCCNc1nc2ccccc2[nH]1`, for which the “activity, negative = inhibition” value was -39.8% (inactive).
Regarding `CN(CC[C@@H](Oc1ccc(-c2ccccc2)cc1)c1ccc(F)cc1)CC(=O)O`, the half-maximal activity concentration (AC50) is 6.31 µM (active).
With `O=C(O)c1nn(-c2ccccc2-c2n[nH]c(=O)[nH]c2=O)c(=O)[nH]c1=O`, the activity, negative = inhibition is 20.9% [at 11.4 µM] (inactive).
With `COc1cccc(/C=N/NC(=O)C(=O)NCc2cccnc2)c1`, the “activity, negative = inhibition” value was -29.3% (inactive).
With `COc1ccc(-c2nc3cnc(N4CCNCC4)nc3n(Cc3ccc(F)cc3)c2=O)cc1`, the “activity, negative = inhibition” value is -35% (inactive).
On to `c1ccc2sc(SCSc3nc4ccccc4s3)nc2c1`, for which the concentration at half-maximal activity (AC50) was 1.26 µM (active).
The same measure, in the same setting: as for `Cc1cc(C)c(C(N)=O)c(SCC(=O)c2ccc(Cl)cc2)n1`, the figure is 8.91 µM (active).
As for `FC(F)(F)c1nc2nc(Cl)c(Cl)nc2n1CCCN1CCOCC1`, the “activity, negative = inhibition” value was -10.6% [at 11.4 µM] (inactive).
On the same count and under the same terms, as for `CCc1cccc2c3c([nH]c12)[C@@](CC)(CC(=O)O)OCC3`, the figure is -5.37% [at 25.6 µM] (inactive); as for `CN(C)Cc1cc(Cl)c(O)c(CN(C)C)c1`, 2.46% [at 11.4 µM] (inactive).
`Cc1ccc(NC(=O)N/C=C/c2ccc(Cl)cc2)cc1`: the “activity, negative = inhibition” value is -10% (inactive).
With `CN(C)c1ncc2nc(-c3ccc(Cl)cc3)c(=O)n(C[C@H]3CCCO3)c2n1`, the “activity, negative = inhibition” value is 6.36% (inactive).
For `O=C(Nc1ccccc1)N1CC2(CCN(C(=O)c3cnccn3)CC2)C1`, the “activity, negative = inhibition” value was 0.474% (inactive).
Take `Cn1c(=N)c(S(=O)(=O)c2ccc(F)cc2)cc2c(=O)n3ccccc3nc21`: the half-maximal activity concentration (AC50) was 11.2 µM (active).
The same measure, in the same setting: with `Cn1ncc(C#N)c1NC(=O)C1CC(c2ccc(Cl)cc2)=NO1` (configuration not stated) the figure was 0.316 µM (active).
Regarding `COc1ccccc1CN1CC[C@@]2(CCCN(S(=O)(=O)c3ccccc3)C2)C1`, the “activity, negative = inhibition” value was -26.9% (inactive).
Turning to `CCOC(=O)C1(C(=O)O)NC(=O)CC1c1ccccc1` (configuration not stated), the “activity, negative = inhibition” value is -18.1% (inactive).
Regarding `COc1ccc(NC(=O)N2CCCC3(CCN(S(=O)(=O)c4ccccc4)CC3)C2)cc1`, the “activity, negative = inhibition” value is -9.43% (inactive).
For the compound `COc1ccc(NC(=O)N2CCCC3(CCN(S(C)(=O)=O)CC3)C2)cc1`, the “activity, negative = inhibition” value is -3.07% (inactive).
Take `Cn1c(=O)[nH]c(=O)c2c1nc(CN(Cc1ccccc1)Cc1ccccc1)n2CCN1CCOCC1`: the AC50 was 14.1 µM (active).
Consider `CN1CCN(c2ncc3nc(-c4cccc(C#N)c4)c(=O)n(CCC#N)c3n2)CC1`, for which the “activity, negative = inhibition” value was 11.8% (inactive).
Consider `CCCCCCCCOC1OC(CO)C(O)C(O)C1NC(C)=O` (configuration not stated), for which the “activity, negative = inhibition” value is 51.9% (inactive).
Same read-out and setting: with `Cn1c(=O)c(-c2ccc(F)cc2)nc2cnc(N3CCOCC3)nc21` the figure was -19.9% (inactive).
For the compound `CC(C)NC(=O)N1CCCC2(CCN(C(=O)c3cccn3C)CC2)C1`, the “activity, negative = inhibition” value was -5.61% (inactive).
In the case of `CN1CCN(c2ncc3nc(-c4ccc(Cl)cc4)c(=O)n(Cc4ccc(F)cc4)c3n2)CC1`, the “activity, negative = inhibition” value is -25.5% (inactive).
In the case of `O=C(COc1ccc(-c2ccccc2)cc1)N/N=C/c1ccccc1Br`, the AC50 was 2.51 µM (active).
On the same count and under the same terms, with `COc1ccc(-n2c(=S)[nH]c3cc(C(=O)NCCCN4CCCC4=O)ccc3c2=O)cc1` the figure was 39.8 µM (active).
As for `CC(=O)NN1C(=O)c2ccc(Oc3cccc([N+](=O)[O-])c3)cc2C1=O`, the concentration at half-maximal activity (AC50) – broadly, the concentration giving half of the maximal activity seen – was 11.2 µM (active).
On the same count and under the same terms, as for `O=C(CCCn1c(=S)[nH]c2ccc(Br)cc2c1=O)NCC1CCCO1` (configuration not stated), the figure is 3.55 µM (active).
Turning to `CC(=O)Nc1ccc(N2CCCCC2)c(C(=O)Nc2cccc(C)c2)c1`, the AC50 was 20 µM (active).
For the compound `CC(C)(C)OC(=O)N1CCCC1C(=O)NCCc1ccccc1` (configuration not stated), the concentration at half-maximal activity (AC50) is 6.31 µM (active).
Take `CCOC(=O)CC(NC(=O)c1ccc(C)cc1)c1ccc(C)cc1` (configuration not stated): the concentration at half-maximal activity (AC50) was 14.1 µM (active).
On to `CCOC(=O)c1c(-c2cccc(C)c2)csc1NC(=O)c1c(-c2ccccc2)noc1C`, for which the “activity, negative = inhibition” value was -30% (inactive).
Regarding `Cc1cc(-c2cc(C)c(O)c(C(C)(C)C)c2)cc(C(C)(C)C)c1O`, the concentration at half-maximal activity (AC50) is 1 µM (active).
For the compound `Cc1cc(NCc2ccccn2)ccc1Br`, the half-maximal activity concentration (AC50) is 2.82 µM (active).
On to `O=C(O)[C@@H]1[C@@H](C(=O)O)[C@]23C[C@@]2(C(=O)O)[C@]2(C(=O)O)CCC3=C3CCCC312`, for which the “activity, negative = inhibition” value is 37.4% [at 11.4 µM] (inactive).
Turning to `O=C(c1cc(C(F)(F)F)cc(C(F)(F)F)c1)N1CCC2(CC1)CN(c1ccccc1)C2`, the “activity, negative = inhibition” value was -14.2% (inactive).
For the compound `Cc1c(Cl)cnc(NC(=O)COC(=O)CCS(=O)(=O)c2ccccc2)c1Cl`, the AC50 was 20 µM (active).
As for `O=C(NCc1ccco1)c1ccccc1NS(=O)(=O)c1ccc(Br)s1`, the AC50 is 1.58 µM (active).
With `NC(=O)c1ccc(C2SCC(=O)N2Cc2ccccc2)cc1` (configuration not stated), the AC50 is 10 µM (active).
Same read-out and setting: with `CCCC(=O)N=C1SC2CS(=O)(=O)CC2N1c1ccc(CC)cc1` (configuration not stated) the figure was 7.08 µM (active); with `O=C(CSCc1cccc(Cl)c1)N/N=C/c1ccc(OCC(=O)N2CCCCC2)cc1`, 3.16 µM (active).
On to `Cc1cc(Cl)ccc1Oc1ncc(-c2ccc(Cl)cc2)cn1`, for which the AC50 is 2.51 µM (active).
Turning to `C/C(=N\N1CCN(C2c3ccccc3-c3ccccc32)CC1)c1cccnc1`, the AC50 is 4.47 µM (active).
Regarding `O=C1C[C@@H](O)[C@@H](O)[C@H]2[C@@H]3C(=O)N(c4cccc(Oc5ccccc5)c4)C(=O)[C@@H]3CC[C@H]12`, the activity, negative = inhibition was 5.15% [at 11.4 µM] (inactive) and -20.4% [at 11.4 µM] (inactive).
For `COCCn1c(=O)c(-c2ccccc2)nc2cnc(Oc3ccccc3)nc21`, the “activity, negative = inhibition” value was -68.1% (inactive).
`Cc1ccc(NC(=O)c2cc([N+](=O)[O-])ccc2NCc2cccnc2)cc1Cl`: the AC50 is 0.0794 µM (active).
